In PubChem BioAssay AID1159580 (chemical genetic matrix, 2015):
The campaign covered roughly 5,500 compounds. About 2,000 (36%) were called active. Roughly 18% stayed inconclusive and do not appear here. No stated cut-off is given here; in the data, active means normalized growth mostly below about 0.91 (no sharp cut-off); inconclusive means no clear call, values can overlap the other calls; inactive means mostly above about 0.92. Some of the results follow.

Assay: chemical genetic growth profiling, strain panel (AID 1159580);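 further: tested at 20 µM; growth read once vehicle control cultures reached saturation at 30 °C; 1 = growth at the plate median or of vehicle wells; lower values mean less growth of the strain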
Settings: growth OD
[1] = S. cerevisiae deletion strains, locus YAL013W, strain DEP1, hits give low values
[2] = S. cerevisiae deletion strains, locus YBR229C, strain ROT2, hits give low values
[3] = S. cerevisiae deletion strains, locus YDL101C, strain DUN1, hits give low values
[4] = S. cerevisiae deletion strains, locus YDL134C, strain PPH21, hits give low values
[5] = S. cerevisiae deletion strains, locus YDR150W, strain NUM1, hits give low values
[6] = S. cerevisiae deletion strains, locus YEL061C, strain CIN8, hits give low values
[7] = S. cerevisiae deletion strains, locus YGR078C, strain PAC10, hits give low values
[8] = S. cerevisiae deletion strains, locus YHR030C, strain SLT2, hits give low values
[9] = S. cerevisiae deletion strains, locus YHR087W, strain rtc3, hits give low values
[10] = S. cerevisiae deletion strains, locus YJR043C, strain POL32, hits give low values
[11] = S. cerevisiae deletion strains, locus YJR075W, strain HOC1, hits give low values
[12] = S. cerevisiae deletion strains, locus YLR039C, strain RIC1, hits give low values
[13] = S. cerevisiae deletion strains, locus YLR058C, strain SHM2 (second series), hits give low values
[14] = S. cerevisiae deletion strains, locus YLR085C, strain ARP6, hits give low values
[15] = S. cerevisiae deletion strains, locus YLR262C, strain YPT6, hits give low values
[16] = S. cerevisiae deletion strains, locus YML094W, strain GIM5, hits give low values
[17] = S. cerevisiae deletion strains, locus YMR219W, strain ESC1, hits give low values
[18] = S. cerevisiae deletion strains, locus YMR263W, strain SAP30, hits give low values
[19] = S. cerevisiae deletion strains, locus YNL153C, strain GIM3, hits give low values
[20] = S. cerevisiae deletion strains, locus YNL298W, strain CLA4 (second series), hits give low values
[21] = S. cerevisiae deletion strains, locus YNL322C, strain KRE1, hits give low values
[22] = S. cerevisiae deletion strains, locus YNR030W, strain Alg12, hits give low values
[23] = S. cerevisiae deletion strains, locus YPL055C, strain LGE1, hits give low values
[24] = S. cerevisiae deletion strains, locus YPL241C, strain CIN2, hits give low values
[25] = S. cerevisiae deletion strains, locus YPR135W, strain CTF4, hits give low values

Measured: normalized growth

COc1ccc(/C(C#N)=C/c2ccc(OC)c(OC)c2)cc1
inactive: [1] 0.953 | [2] 0.98 | [3] 0.985 | [4] 0.949 | [5] 0.951 | [6] 0.961 | [7] 0.968 | S. cerevisiae deletion strains, locus YGR229C, strain SMI1, hits give low values 0.972 | [9] 0.962 | S. cerevisiae deletion strains, locus YJL187C, strain SWE1, hits give low values 1 | [10] 0.964 | [11] 0.95 | [13] 0.998 | [16] 0.933 | [17] 0.998 | [18] 0.953 | [19] 0.969 | [20] 0.936 | [21] 0.994 | [22] 0.925 | [23] 0.9 | [24] 0.933 | [25] 0.698
active: [8] 0.548 | [12] 0.717 | [14] 0.768 | [15] 0.741

COc1ccc(/C=C(\C#N)c2nc3ccccc3[nH]2)cc1OC
active: [11] 0.859 | [14] 0.499 | S. cerevisiae deletion strains, locus YMR307W, strain GAS1, hits give low values 0.609 | S. cerevisiae deletion strains, locus YOL006C, strain TOP1, hits give low values 0.725 | [24] 0.857
inactive: [1] 0.947 | [2] 0.947 | [3] 0.961 | [4] 0.942 | [5] 0.934 | [6] 0.921 | [7] 0.948 | [8] 0.703 | [9] 0.912 | [10] 0.959 | [12] 0.817 | [13] 0.957 | [15] 0.851 | [16] 0.909 | [17] 0.971 | [18] 0.956 | [19] 0.975 | [20] 0.856 | [21] 0.95 | [22] 0.906 | [23] 0.885 | [25] 0.759 | S. cerevisiae strains, strain wild type, hits give low values 0.94

O=C(OCc1ccc(Oc2ccc(Cl)cc2Cl)c([N+](=O)[O-])c1)c1ccc([N+](=O)[O-])o1
inactive: S. cerevisiae deletion strains, locus YAR019C, strain CDC15, hits give low values 0.98 | S. cerevisiae deletion strains, locus YBL105C, strain PKC1, hits give low values 0.975 | S. cerevisiae deletion strains, locus YBR135W, strain CKS1, hits give low values 0.981 | S. cerevisiae deletion strains, locus YBR136W, strain MEC1, hits give low values 0.961 | S. cerevisiae deletion strains, locus YBR160W, strain CDC28, hits give low values 0.97 | S. cerevisiae deletion strains, locus YDL017W, strain CDC7, hits give low values 0.979 | S. cerevisiae deletion strains, locus YDL028C, strain MPS1, hits give low values 0.958 | [3] 0.98 | S. cerevisiae deletion strains, locus YDL108W, strain KIN28, hits give low values 0.969 | S. cerevisiae deletion strains, locus YDL132W, strain cdc53, hits give low values 0.974 | S. cerevisiae deletion strains, locus YDL214C, strain PRR2, hits give low values 1.01 | S. cerevisiae deletion strains, locus YDR052C, strain DBF4, hits give low values 0.99 | S. cerevisiae deletion strains, locus YDR054C, strain cdc34, hits give low values 0.968 | S. cerevisiae deletion strains, locus YDR226W, strain ADK1, hits give low values 0.97 | S. cerevisiae deletion strains, locus YDR477W, strain SNF1, hits give low values 0.971 | S. cerevisiae deletion strains, locus YER123W, strain YCK3, hits give low values 0.987 | S. cerevisiae deletion strains, locus YER133W, strain GLC7, hits give low values 0.995 | S. cerevisiae deletion strains, locus YFL009W, strain cdc4, hits give low values 0.956 | S. cerevisiae deletion strains, locus YFL029C, strain CAK1, hits give low values 0.978 | S. cerevisiae deletion strains, locus YFR003C, strain YPI1, hits give low values 0.985 | S. cerevisiae deletion strains, locus YFR019W, strain FAB1, hits give low values 0.99 | S. cerevisiae deletion strains, locus YFR028C, strain CDC14, hits give low values 0.969 | S. cerevisiae deletion strains, locus YGR040W, strain KSS1, hits give low values 0.977 | S. cerevisiae deletion strains, locus YGR052W, strain FMP48, hits give low values 1.07 | S. cerevisiae deletion strains, locus YGR092W, strain DBF2, hits give low values 0.957 | [8] 0.916 | S. cerevisiae deletion strains, locus YHR079C, strain IRE1, hits give low values 0.997 | S. cerevisiae deletion strains, locus YHR082C, strain KSP1, hits give low values 1.04 | S. cerevisiae deletion strains, locus YHR205W, strain SCH9, hits give low values 0.93 | S. cerevisiae deletion strains, locus YIL147C, strain SLN1, hits give low values 0.977 | S. cerevisiae deletion strains, locus YJL095W, strain BCK1, hits give low values 0.993 | S. cerevisiae deletion strains, locus YJL128C, strain PBS2, hits give low values 0.896 | S. cerevisiae deletion strains, locus YJL157C, strain FAR1, hits give low values 0.987 | S. cerevisiae deletion strains, locus YJR016C, strain ILV3, hits give low values 0.982 | S. cerevisiae deletion strains, locus YJR066W, strain TOR1 (second series), hits give low values 0.971 | S. cerevisiae deletion strains, locus YJR066W, strain TOR1, hits give low values 0.972 | S. cerevisiae deletion strains, locus YKL048C, strain ELM1, hits give low values 0.991 | S. cerevisiae deletion strains, locus YKL067W, strain YNK1, hits give low values 1 | S. cerevisiae deletion strains, locus YKL101W, strain HSL1, hits give low values 0.983 | S. cerevisiae deletion strains, locus YKL193C, strain SDS22, hits give low values 0.986 | S. cerevisiae deletion strains, locus YKL203C, strain TOR2, hits give low values 1.07 | S. cerevisiae deletion strains, locus YLR113W, strain HOG1, hits give low values 0.999 | S. cerevisiae deletion strains, locus YLR133W, strain CKI1, hits give low values 0.985 | S. cerevisiae deletion strains, locus YLR403W, strain SFP1, hits give low values 0.962 | S. cerevisiae deletion strains, locus YML070W, strain DAK1, hits give low values 1 | S. cerevisiae deletion strains, locus YMR001C, strain CDC5, hits give low values 0.97 | S. cerevisiae deletion strains, locus YMR205C, strain PFK2 (second series), hits give low values 1.01 | S. cerevisiae deletion strains, locus YMR277W, strain FCP1, hits give low values 0.966 | S. cerevisiae deletion strains, locus YNL006W, strain LST8, hits give low values 0.986 | S. cerevisiae deletion strains, locus YNL020C, strain ARK1, hits give low values 0.996 | S. cerevisiae deletion strains, locus YNL161W, strain CBK1, hits give low values 0.987 | S. cerevisiae deletion strains, locus YNL183C, strain NPR1, hits give low values 1.07 | S. cerevisiae deletion strains, locus YNL207W, strain RIO2, hits give low values 0.982 | S. cerevisiae deletion strains, locus YNL222W, strain SSU72, hits give low values 0.976 | S. cerevisiae deletion strains, locus YNL307C, strain MCK1 (second series), hits give low values 0.987 | S. cerevisiae deletion strains, locus YOL078W, strain AVO1, hits give low values 0.985 | S. cerevisiae deletion strains, locus YOL136C, strain PFK27, hits give low values 1 | S. cerevisiae deletion strains, locus YOR061W, strain CKA2, hits give low values 0.975 | S. cerevisiae deletion strains, locus YOR119C, strain RIO1, hits give low values 1.03 | S. cerevisiae deletion strains, locus YOR231W, strain MKK1, hits give low values 0.957 | S. cerevisiae deletion strains, locus YOR329C, strain SCD5, hits give low values 0.982 | S. cerevisiae deletion strains, locus YPL031C, strain PHO85, hits give low values 0.974 | S. cerevisiae deletion strains, locus YPL153C, strain RAD53, hits give low values 0.976 | S. cerevisiae deletion strains, locus YPL204W, strain HRR25, hits give low values 0.983 | S. cerevisiae deletion strains, locus YPL209C, strain IPL1, hits give low values 0.983 | S. cerevisiae deletion strains, locus YPL256C, strain CLN2, hits give low values 0.993 | S. cerevisiae deletion strains, locus YPR025C, strain CCL1, hits give low values 0.979 | S. cerevisiae deletion strains, locus YPR106W, strain ISR1, hits give low values 0.972 | S. cerevisiae deletion strains, locus YPR111W, strain DBF20, hits give low values 0.958 | S. cerevisiae deletion strains, strain NNK1, hits give low values 0.983 | S. cerevisiae deletion strains, strain TSCII, hits give low values 0.968
